Data on 14 compounds can be found in PubChem BioAssay.

Assay [1] relates to Wnt5a (protein binding on small-molecule microarray). Put plainly: small molecules binding Wnt5a protein – biophysical, small-molecule microarray, 635/667 nm fluorescence, primary screen (AID 1142).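 Note: fluorescence read at 667 nm with signal to noise per printed feature.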 To be noted: 635 nm fluorescence, higher = more signal.
Assay [2] in a line: ATP-based viability of Huh7 replicon cells – cell-based, CellTiter-Glo luminescence, basal, 48 h, cytotoxicity control for HCV replication inhibitor project, primary screen (AID 1143).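 Note: Huh7 hepatoma cells carrying a hepatitis C replication reporter with no stimulus; test concentration not given here.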 To be noted: higher = more signal, called active from +8 up or from −8 down.
Assay [3] is described as follows: Pseudomonas biofilm growth suppression – PAO1 strain, BacTiter-Glo luminescence, LB-PBS, primary screen (AID 1144). To be noted: P. aeruginosa PAO1 biofilm, 12 h, higher = more signal.
The nature of assay [4]: basal CRE-LacZ reporter activity in PC12 – cell-based, unstimulated, primary screen (AID 1145). The note with it: no forskolin, luminescence, 4.5 h, higher = more signal, called active from +8 up or from −8 down.
Assay [5] is described as follows: forskolin-driven CRE-LacZ activity in PC12 – cell-based, CRE-LacZ reporter, forskolin-stimulated, primary screen (AID 1146).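 Note: PC12 cells with 6xCRE LacZ reporter stimulated by forskolin 10 µM; beta-galactosidase reporter signal reflecting CREB driven transcription.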 The note with it: luminescence, 4.5 h, higher = more signal, called active from +8 up or from −8 down.
The target in assay [6] is Streptavidin (Streptomyces avidinii) (UniProt P22629). Put plainly: compounds binding control protein streptavidin – biophysical, small-molecule microarray, 635/667 nm fluorescence, artefact control for SMM compound annotation, primary screen (AID 1147).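 Note: signal reflects streptavidin binding to arrayed compounds as a control protein.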 The note with it: higher = more signal.
Chain of Streptavidin (Streptomyces avidinii) (P22629 whole entry, looked up): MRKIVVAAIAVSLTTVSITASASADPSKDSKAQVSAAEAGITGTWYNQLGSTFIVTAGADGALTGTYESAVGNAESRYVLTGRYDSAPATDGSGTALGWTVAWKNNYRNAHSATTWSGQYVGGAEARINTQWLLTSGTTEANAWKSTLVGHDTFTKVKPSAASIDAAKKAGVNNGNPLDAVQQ
The nature of assay [7]: probe aInhba binding on compound microarray – biochemical, small-molecule microarray, 635/667 nm fluorescence, primary screen (AID 1148).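 Note: score merges 667nm spot fluorescence with signal-to-noise for antibody binding to printed compounds.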 To be noted: higher = more signal.
Assay [8] deals with Torsin-1A (Homo sapiens) (UniProt O14656). The assay can be described thus: TOR1A wild-type binding on microarray – cell lysate, small-molecule microarray, lysate, 635/667 nm, primary screen (AID 1149). The note with it: COS7 hTOR1A-WT lysate, 635 nm fluorescence, higher = more signal.
Chain of Torsin-1A (Homo sapiens) (O14656 whole entry, looked up): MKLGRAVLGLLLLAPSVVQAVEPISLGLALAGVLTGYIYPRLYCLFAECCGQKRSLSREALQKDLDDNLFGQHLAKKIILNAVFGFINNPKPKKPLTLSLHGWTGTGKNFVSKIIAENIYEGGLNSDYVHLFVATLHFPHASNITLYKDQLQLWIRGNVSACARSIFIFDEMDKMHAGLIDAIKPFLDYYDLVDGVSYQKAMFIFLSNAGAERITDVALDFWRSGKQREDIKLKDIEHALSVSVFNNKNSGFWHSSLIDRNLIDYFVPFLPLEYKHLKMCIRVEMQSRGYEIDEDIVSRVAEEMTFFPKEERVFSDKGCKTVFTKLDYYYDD
Assay [9] has the same target. The assay can be described thus: torsin A mutant lysate binding on microarrays – cell lysate, small-molecule microarray, COS7 lysate, 635/667 nm fluorescence, primary screen (AID 1150).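 Note: score pools 667 nm emission and signal to noise measuring lysate protein binding.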 To be noted: COS7 hTOR1A mutant lysate, 635 nm fluorescence, higher = more signal.
Assay [10] has as its system Sonic hedgehog protein (Shh). Put plainly: Sonic hedgehog microarray binding compounds – biochemical, small-molecule microarray, 635/667 nm fluorescence, primary screen (AID 1151).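 Note: Shh protein binding to compounds spotted on small-molecule microarray slides; score combines spot fluorescence intensity with signal-to-noise across triplicate slides.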 To be noted: 635 nm fluorescence, higher = more signal.

Activity calls are given as the source filed them. Unless noted, the rule behind the calls is not given here.

Take `CN1C(=O)C2C=CC(C(O)C3=C[C@H]4C[C@@H](C3)C4(C)C)N(Nc3ccccc3)C2C1=O` (stereo not given in full): the composite z-score is 0.0737 in [1]; 0.186 in assay [6]; -0.0313 in assay [7]; -0.189 with Torsin-1A (Homo sapiens) [8]; 0.276 with Torsin-1A (Homo sapiens) [9]; 0.447 in assay [10]. Also, the z-score in assay [2] was 0.435 (inactive); in assay [3] it was -0.79 (inactive); in assay [4], 0.812 (inactive); in assay [5], 0.767 (inactive).
Take `[N-]=[N+]=NCc1ccccc1C[C@@]1(C(=O)NCC(O)CO)N=C(c2ccc(OCCCO)cc2)O[C@@H]1c1ccccc1N=[N+]=[N-]` (stereo not given in full): the composite z-score in assay [1] was 0.63; in assay [6], 1.89; in assay [7] it was 0.475; with Torsin-1A (Homo sapiens) [8] it was 0.73; in the assay with Torsin-1A (Homo sapiens) [9] it was 1.07; in assay [10], -0.762. Moreover, the z-score in assay [2] was -3.67 (inactive); in assay [3] it was -0.68 (inactive); in [4] it was 0.209 (inactive); in [5], -1.57 (inactive).
Turning to `COC(=O)[C@@]1(Cc2ccc(F)cc2)[C@@H]2[C@@H](CC(=O)[C@H]2CC(=O)C(=O)N(C)C)CN1C(=O)c1ccccc1`, the composite z-score in assay [1] is 0.618; in assay [6] it was 1.91; in assay [7], 0.242; in the assay with Torsin-1A (Homo sapiens) [8] it was 0.447; with Torsin-1A (Homo sapiens) [9] it was 0.884; in [10], -0.552. Moreover, the z-score in assay [2] is -2.42 (inactive); in assay [3] it was 0.215 (inactive); in [4], 0.576 (inactive); in assay [5], 0.245 (inactive).
For `C=C(/C(=C/C[C@@H](OC(C)=O)c1ccc(OCCO)cc1)c1cnc2ccccc2c1)C(C)C`, the composite z-score in [1] was 0.0701; in assay [6] it was 0.376; in [7] it was -0.084; in the assay with Torsin-1A (Homo sapiens) [8], -0.969; with Torsin-1A (Homo sapiens) [9], 0.576; in assay [10], 1.67. Also, the z-score was -1.07 (inactive) in assay [2], -0.25 (inactive) in assay [3], 0.681 (inactive) in assay [4] and -0.45 (inactive) in assay [5].
Turning to `O=C1c2ccccc2[C@@]2(Cc3ccccc3N(CC(F)(F)F)C2=O)[C@H](c2ccc(CO)cc2)N1Cc1ccccc1Cl`, the composite z-score in [1] was 0.125; in assay [6] it was 0.0272; in [7] it was -0.0256; in the assay with Torsin-1A (Homo sapiens) [8], 0.0329; with Torsin-1A (Homo sapiens) [9], 0.293; in [10], 1.42. In addition, the z-score in assay [2] was 0.289 (inactive); in [3], -0.165 (inactive); in assay [4], -0.141 (inactive); in [5], -1.11 (inactive).
On to `CO[C@H]1O[C@H](CO)[C@@H](OC(=O)Nc2ccc(Br)cc2)[C@H](OC(=O)c2cc3ccccc3[nH]2)[C@H]1OC(=O)c1cc2ccccc2[nH]1`, for which the composite z-score in [1] was 0.363; in assay [6], 1.22; in assay [7], 0.0342; in the assay with Torsin-1A (Homo sapiens) [8], 0.154; with Torsin-1A (Homo sapiens) [9], 0.46; in assay [10] it was 0.819. In addition, the z-score in assay [2] is -6.05 (inactive); in assay [3] it was -2.24 (inactive); in assay [4], 2.38 (inactive); in assay [5] it was -1.15 (inactive).
`COC(=O)c1c(CC[C@@H](CO)NC(=O)N2CCC[C@H]2Cn2cc(-c3ccccn3)nn2)oc(C(C)=O)c1C(=O)OC`: the composite z-score in assay [1] is -0.249; in [6] it was -0.281; in [7] it was -0.0178; with Torsin-1A (Homo sapiens) [8], 0.0323; with Torsin-1A (Homo sapiens) [9], 1.2; in [10], 0.515. In addition, the z-score is -1.44 (inactive) in assay [2], -0.95 (inactive) in [3], 0.395 (inactive) in assay [4] and -0.0037 (inactive) in [5].
Regarding `COc1cc2c(cc1O)C(C1CC1)N(Cc1cc3c(cc1Br)OCO3)CC2` (stereo not given), the composite z-score in [1] is -0.481; in assay [6], -0.735; in assay [7] it was -0.179; in the assay with Torsin-1A (Homo sapiens) [8] it was -0.151; in the assay with Torsin-1A (Homo sapiens) [9], -0.416; in assay [10] it was -1.09. The z-score in assay [2] was -5.73 (inactive); in assay [3] it was -0.109 (inactive); in assay [4], 0.245 (inactive); in assay [5] it was 4.34 (inactive).
Turning to `COCCOC(=O)N1C(=O)[C@@]2(c3cc(C#Cc4ccc(OC)cc4)ccc31)[C@H](c1ccccc1OCCO)N1[C@H](c3ccccc3)[C@H](c3ccccc3)OC(=O)[C@H]1[C@@H]2C(=O)N1CCN(c2ncccn2)CC1`, the composite z-score was 0.418 in assay [1]; 0.226 in [6]; -0.0405 in [7]; 0.617 with Torsin-1A (Homo sapiens) [8]; 0.374 with Torsin-1A (Homo sapiens) [9]; 1.05 in [10]. The z-score is -0.915 (inactive) in assay [2], -0.418 (inactive) in assay [3], -0.199 (inactive) in assay [4] and 0.298 (inactive) in assay [5].
As for `CC(C)(C)OC(=O)CC[C@@]12N=C(c3ccc(OCCCO)cc3)O[C@@H]1c1ccccc1N(CCS(=O)(=O)c1ccccc1)C2=O`, the composite z-score was 0.251 in assay [1]; 0.901 in assay [6]; 0.0737 in [7]; -0.0101 with Torsin-1A (Homo sapiens) [8]; 0.537 in the assay with Torsin-1A (Homo sapiens) [9]; 1.27 in [10]. Further, the z-score in assay [2] is -3.45 (inactive); in [3], 0.114 (inactive); in [4], -0.389 (inactive); in assay [5] it was -1.71 (inactive).
Take `COc1ccc([Si](C)(C)[C@H]2[C@H](CCn3cc([C@H](O)c4ccccc4)nn3)O[C@@]3(C(=O)N(Cc4cccc(N5CCOC5=O)c4)c4ccccc43)[C@@H]2C)cc1`: the composite z-score was 0.488 in assay [1]; 0.283 in assay [6]; -0.362 in assay [7]; 0.132 with Torsin-1A (Homo sapiens) [8]; 0.199 in the assay with Torsin-1A (Homo sapiens) [9]; 1.5 in assay [10]. The z-score in assay [2] was -1.78 (inactive); in assay [3], -0.394 (inactive); in assay [4] it was -0.36 (inactive); in assay [5] it was 1.32 (inactive).
`O=C1O[C@H](c2ccccc2)[C@H](c2ccccc2)N2[C@H]1[C@@H](C(=O)O)[C@]1(C(=O)Nc3ccc(C#CC4=CCCCC4)cc31)[C@H]2c1ccccc1OCCO`: the composite z-score was found to be 1.02 in assay [1]; 1.97 in assay [6]; 0.17 in assay [7]; 0.849 with Torsin-1A (Homo sapiens) [8]; 0.516 in the assay with Torsin-1A (Homo sapiens) [9]; 0.892 in assay [10]. The z-score was -4.67 (inactive) in assay [2], -0.177 (inactive) in [3], 17.1 (active) in assay [4] and 26.1 (active) in [5].
For `COC(=O)[C@@]1(Cc2ccccc2)[C@H]2c3cc(C(=O)N4CCCC4)n(Cc4cccc5ccccc45)c3C[C@H]2CN1C(=O)c1ccccc1`, the composite z-score was 1.67 in assay [1]; 2.82 in assay [6]; 1.52 in assay [7]; -0.0124 with Torsin-1A (Homo sapiens) [8]; 0.669 with Torsin-1A (Homo sapiens) [9]; -0.27 in [10]. In addition, the z-score in [2] was -2.97 (inactive); in [3], 0.786 (inactive); in [4], 1.73 (inactive); in assay [5], 0.941 (inactive).
For the compound `O=C1O[C@@H](c2ccccc2)[C@@H](c2ccccc2)N2[C@@H](c3ccccc3OCCO)[C@]3(C(=O)Nc4ccc(C#CC5=CCCCC5)cc43)[C@@H](C(=O)Nc3nc4ccccc4s3)[C@H]12`, the composite z-score in assay [1] was 0.799; in assay [6], 1.1; in assay [7], 0.0516; with Torsin-1A (Homo sapiens) [8] it was -0.271; with Torsin-1A (Homo sapiens) [9], 0.335; in [10], 0.988. For the same compound, the z-score in assay [2] is -4.3 (inactive); in assay [3], -1.15 (inactive); in assay [4], -0.191 (inactive); in assay [5], 0.447 (inactive).
